# Source: PubChem
# Rows were chosen to be rich in hits. Some 8% of all compounds tested hit in one or more screens of this group.
# MCF10A rerep: A quantitative high throughput screen for small molecules that induce DNA re-replication in MCF 10a normal breast cells | AID 624296, 2012 | Potency, µM (highest dose often 46.1 µM), inactives show top-dose activity, positive = re-replication, actives largely listed as activators | MCF 10A DNA re-replication, Hoechst nuclear intensity, 48 h | 2.9% of 350,000 active; note: % of control where 0% means no effect; nearly all actives have a fitted effect of over 50% in size
# HT1080NT lethal: qHTS for induction of synthetic lethality in tumor cells producing 2HG: qHTS for the HT-1080-NT fibrosarcoma cell line | 1.6% of 360,000 active | Potency, µM (titrated, usually from 46.1 µM), for inactives: top-dose activity, negative = less viability, hits mostly cytotoxic | HT-1080-NT fibrosarcoma viability, CellTiter-Glo ATP luminescence, 48 h | AID 686970, 2013;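 note: NT is the 2HG producing partner of a matched IDH1 knockdown line; 0% = DMSO-treated cells and -100% = media-only wells without cells; nearly all actives have a fitted effect of over 55% in size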
#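 Viability by CellTiter-Glo luminescence after 48 h compound exposure at 37C of HT-1080-NT cells (750/well, RPMI, 5% FBS). % activity scaled between DMSO wells and medium-only wells, then curve-fitted and categorized by curve class.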
# SW480 rereplic: A quantitative high throughput screen for small molecules that induce DNA re-replication in SW480 colon adenocarcinoma cells. 1.8% of 340,000 active. SW480 DNA re-replication, Hoechst DNA content imaging, 48 h. Potency, µM (series often up to 46.1 µM), for the others: top-dose re-replication activation, hits mostly activators. AID 624297, 2012; note: % of control where 0% means no effect; nearly all actives have a fitted effect of over 55% in size
#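 SW480 cells exposed to compounds for 48 hr at 37 C, 5% CO2, then Hoechst-stained 40 min. Nuclear DNA content imaged by fluorescence scanning (405 nm excitation, 500-530 nm emission); re-replication scored as increased high-intensity nuclei.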
# KB-V1 MDR tox: qHTS assay for MDR1-selective chemotherapeutics: Primary screen using the drug-selected MDR subline cells KB-V1 | KB-V1 MDR cells viability, CellTiter-Glo, 72 h | Potency, µM (titrated, usually from 46.1 µM), hits mostly cytotoxic | AID 1347076, 2019 | 3.4% of 400,000 active; note: % is set by controls: 0 for no effect and ±100 for the full control effect; nearly all actives have a fitted effect of over 60% in size
#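 Following 72 h at 37 degrees C with compound, KB-V1 cell viability was read by CellTiter-Glo luminescence, medium being phenol-red-free DMEM plus 10% FBS; concentration-response parameters came from normalized, curve-fitted qHTS data.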
# KB-3-1 cytotox: qHTS assay for MDR1-selective chemotherapeutics: Primary screen using the parental adenocarcinoma cell KB-3-1 | KB-3-1 viability, CellTiter-Glo ATP luminescence, 72 h | Potency, µM (series often up to 46.1 µM), usual class: cytotoxic | 1.4% of 400,000 active; note: % is set by controls: 0 for no effect and ±100 for the full control effect; nearly all actives have a fitted effect of over 60% in size
#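 Parental KB-3-1 viability, qHTS format: 72 h compound exposure, 37 °C; CellTiter-Glo; media-only wells and DMSO plates as controls; concentration-effect fits on corrected data.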
# HT1080 IDH1KD tx: qHTS for induction of synthetic lethality in tumor cells producing 2HG: qHTS for the HT-1080-IDH1KD cell line; HT-1080 IDH1 knockdown viability, ATP luminescence, 48 h; Potency, µM (series often up to 46.1 µM), inactives show at the top dose activity, negative = toxicity, actives largely listed as cytotoxic; 2% of 360,000 active;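 note: 0% = DMSO wells and -100% = cell-free medium wells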
#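 Knockdown cells (IDH1KD HT-1080) received compounds 2 h after plating at 750 cells/well and were kept 48 h at 37 °C in 5% FBS RPMI. A CellTiter-Glo luminescence read gave % activity for curve fitting.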
# Numbers without * were called inactive; i = inactive; u = inconclusive; x = no result shown; ! = not active in a repeat; [ ] = dose if it differs, or a comment. Calls come from the whole dose curve; as a rule, active = well fitted curve in the direction sought with a large enough effect; inconclusive = small, poorly fitted or top-dose-only effect, or another doubt; inactive = no such curve, though single readings can be large; an effect the other way counts as inactive or inconclusive. Potency is the fitted concentration of half-maximal effect.
SMILES,MCF10A rerep,HT1080NT lethal,SW480 rereplic,KB-V1 MDR tox,KB-3-1 cytotox,HT1080 IDH1KD tx
O=C(O)c1ccccc1C(=O)OCc1c(-c2ccccc2)ncc2ccccc12,0%,0%,6%,i,i,0%
CCc1nc2ccccc2c(=O)n1NC(=O)c1c(O)c2ccccc2[nH]c1=O,u,11%,16%,2.9µM*,u,7%
CO/N=C(/CNC(=O)c1cccc(Cl)c1)c1ccc(Cl)cc1,-2%,-4%,-125%,23µM*,i,-30%
COc1cccc(NC(=O)c2nc(S(C)(=O)=O)ncc2Cl)c1,5.8µM*,5.2µM*,2.3µM*,i,i,8.2µM*
O=C(CN1CCN(S(=O)(=O)c2ccc3ccccc3c2)CC1)Nc1ccc(N2CCOCC2)cc1,3%,-4%,-3%,i,i,-10%
Oc1ccc(NCc2ccc(OCc3ccccc3)cc2)cc1,u,23µM*,u,i,u,u
COc1ccc(N(C(=O)CNC(=O)c2ccco2)C(C(=O)NC2CCCC2)c2cccnc2)cc1 (stereo unspecified),1%,6%,-9%,i,i,17%
CCOC(=O)c1c(C)[nH]c(C(=O)COC(=O)c2cnccn2)c1C,u,1%,-10%,i,i,-11%
Cc1ccc(-c2nn(-c3ccccc3)cc2/C=C(\C#N)C(=O)NCc2ccccc2)cc1,4%,-11%,1%,i,i,-21%
COC(=O)CCC(=O)NC(=S)Nc1sc(C)c(C)c1C(N)=O,1.2µM*,u,u,1.6µM*,0.65µM*,0.33µM*
COc1ccc(-c2nnc(-c3cc4ccccc4oc3=O)o2)cc1,-1%,4%,2%,i,i,4%
Nc1c(C(=O)O)sc2nc3c(cc12)CCCC3,0%,0%,-10%,i,i,1%
Cc1nnsc1C(=O)NC1CCCc2c1cnn2-c1cc(F)cc(F)c1 (stereo unspecified),-1%,2%,-4%,i,i,0%
COC(=O)[C@H]1[C@H]2C[C@@H]3c4[nH]c5cc(OC)ccc5c4CCN3C[C@H]2C[C@@H](OC(=O)c2cc(OC)c(OC)c(OC)c2)[C@@H]1OC,30µM*!,u,u,i,i,u
Cc1ccc(CNc2nc(NCC3CC3)nc3ccsc23)c(C)c1,x,15µM*,x,u,i,16µM*
NC(=O)C1CCN(c2nnnn2-c2ccccc2)CC1,-5%,8%,-4%,i,i,-4%
Nc1c(C(=O)Nc2ccccc2)sc2nc3c(c(-c4ccco4)c12)CCCC3,u,-25%,u,i,i,u
C=CCc1c(C)c(C#N)c2nc3ccccc3n2c1N1CCCCC1,13%,2%,u,i,u,-2%
CCOc1ccc(NS(=O)(=O)c2ccc3[nH]c(=O)c(=O)[nH]c3c2)cc1,9%,5%,4%,i,i,u
CCCCN(C(=O)c1ccc2c(c1)NC(=O)CS2)c1ccccc1,14%,-5%,-10%,i,i,-1%
CN(C)c1ccc(S(=O)(=O)NCC(=O)NCCC2=CCCCC2)cc1[N+](=O)[O-],-3%,-2%,0%,18µM*,i,2%
CC(C)c1ccc(NC(=O)COC(=O)/C=C/c2cccc([N+](=O)[O-])c2)cc1,u,4%,-5%,i,i,-2%
Cc1c(NC(=O)COC(=O)c2cc(-c3ccc(-c4ccccc4)cc3)nc3ccccc23)c(=O)n(-c2ccccc2)n1C,21µM*,u,x,4.6µM*,9.2µM*,u
O=c1c2cc(NC(=S)N3CCCCC3)ccc2nc2n1CCCCC2,7%,-2%,-22%,i,i,-8%
Cc1ccc(NC(=O)C(C)c2ccc(-c3ccccc3)c(F)c2)cc1 (stereo unspecified),7%,16µM*,-9%[9.22 µM],i,u,13µM*
SMILES,MCF10A rerep,HT1080NT lethal,SW480 rereplic,KB-V1 MDR tox,KB-3-1 cytotox,HT1080 IDH1KD tx
COCCN(C(=O)Cc1csc(-c2cccc(Cl)c2)n1)c1c(N)n(Cc2ccccc2)c(=O)[nH]c1=O,14%,-1%,-25%,i,i,-2%
COc1ccc2oc(C)c(C(=O)c3ccc([N+](=O)[O-])cc3)c2c1,u,1%,-20%,15µM*,u,8%
COc1ccc(OC)c(NC(=O)CN(Cc2ccccc2)S(C)(=O)=O)c1,1µM*,-10%,-31%,i,i,-8%
CC(C)(c1ccccc1)c1ccc(OCC(O)CNC2CCN(Cc3ccccc3)CC2)cc1 (stereo unspecified),u,3.3µM*,11%,18µM*,u,2.9µM*
CC(C)(C)NC(=O)CCN(/N=C/c1ccc([N+](=O)[O-])o1)C1=NS(=O)(=O)c2ccccc21,23µM*,u,13µM*,i,18µM*,u
CCc1ccc(C(=O)c2cn(CC(=O)Nc3ccc(F)cc3)c3cc4c(cc3c2=O)OCO4)cc1,x,x,x,i,u,x
COc1ccccc1/C=N/NC(=O)c1cc2c(ccc3ccccc32)o1,u,-3%,u,i,u,19%
Cc1cc(C)cc(CC(Cc2nc3ccccc3[nH]2)c2nc3ccccc3[nH]2)c1 (stereo unspecified),u,18µM*,-3%[9.22 µM],i,16µM*,u
CCOC(=O)C1(CC2CC2)CCN(Cc2cn(C)c3ccccc23)CC1,21%,-30%,-1%,i,i,u
CC1=C(C(=O)N2CCOCC2)CC(CC(=O)NC2CC2)C(=O)N1CCC1=CCCCC1 (stereo unspecified),x,9%,x,i,i,7%
Cn1c(=O)c2c(nc(SCC(=O)NCc3ccc4c(c3)OCO4)n2Cc2ccc(Cl)cc2)n(C)c1=O,16%,-8%,14%,4.1µM*,i,-2%
CC1=NN(C(=O)c2ccc(Cn3nc(C)c(Br)c3C)cc2)C(O)(C(F)(F)F)C1 (stereo unspecified),-3%,-3%,-8%,i,i,-6%
Nc1ncnc(Sc2ccc(Cl)cc2)c1[N+](=O)[O-],u,-3%,-3%,i,i,-14%
Cc1ccccc1-c1nc(CN2CCC(C(=O)NCCCN3CCCC(C)C3)CC2)c(C)o1 (stereo unspecified),7%,18µM*,21µM*,i,i,9.2µM*
CCC(C)c1ccc(NC(=O)C2CCCN(c3ncccn3)C2)cc1 (stereo unspecified),u,u,18%,7.9µM*,10µM*,u
NC1=C(Cl)C(=O)c2ccccc2C1=O,u,u,16µM*,i,u,u
Cc1c(NC(=O)C(C)Oc2cccc(F)c2)c(=O)n(-c2ccccc2)n1C (stereo unspecified),-5%,-2%[9.24 µM],23µM*,i,i,18%
